Rows were chosen to be rich in hits. Some 6.9% of all compounds tested hit in one or more screens of this group.
Beta cell apopt: inhibitors of cytokine-induced beta cell apoptosis, primary screen, luminescence; INS-1E cytokine-induced death, ATP luminescence, 48 h; percent of positive-control rescue, neutral wells zero; protection from apoptosis, % (test concentration not listed); hit rate 0.8% among 300,000;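 active means Every replicate reaches about 75%, or at least half do and their mean reaches it too, limit read from the data; inconclusive means At least half of replicates reach the limit but their mean does not; inactive means Under half of replicates reach the limit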;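 further: higher means more ATP so stronger rescue from cytokine killing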
CSC inhib: cancer stem cell viability inhibitors, primary screen, luminescence; AID 2717, 2010; cancer stem cell-like cells viability; hit rate 1.1% among 300,000; inhibition, % at 7.5 µM; in the data active means inhibition above about 75%; inconclusive means no clear call, values can overlap the other calls; tested in HMLE shEcad cells
Mdm2 MdmX PPI: inhibitors of human Mdm2-MdmX association, primary screen, cell-based, luminescence, split luciferase, SaOS-2, uHTS; AID 485346, 2010; SaOS-2 split-luciferase Mdm2/MdmX complementation; Protein Mdm4 (Homo sapiens) + E3 ubiquitin-protein ligase Mdm2 (Homo sapiens), …; hit rate 3% among 330,000; inhibition, % at 8 µM;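 active means inhibition of at least 50% at 8 µM in the primary screen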
Target sequence (O15151 whole entry, looked up): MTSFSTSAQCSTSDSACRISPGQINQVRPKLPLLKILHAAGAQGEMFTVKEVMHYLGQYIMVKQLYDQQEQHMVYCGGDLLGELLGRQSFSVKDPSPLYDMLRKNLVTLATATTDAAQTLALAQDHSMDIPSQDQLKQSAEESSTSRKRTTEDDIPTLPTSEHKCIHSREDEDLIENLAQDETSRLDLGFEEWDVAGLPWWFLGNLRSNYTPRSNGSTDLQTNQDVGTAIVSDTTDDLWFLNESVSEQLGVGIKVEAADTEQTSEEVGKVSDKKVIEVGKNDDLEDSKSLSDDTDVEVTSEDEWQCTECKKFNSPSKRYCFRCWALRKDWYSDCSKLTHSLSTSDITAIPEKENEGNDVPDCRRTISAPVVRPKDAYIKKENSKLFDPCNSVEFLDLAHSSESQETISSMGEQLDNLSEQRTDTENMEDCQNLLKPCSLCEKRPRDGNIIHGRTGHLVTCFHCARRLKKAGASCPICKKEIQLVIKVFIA
Target sequence (Q00987 whole entry, looked up): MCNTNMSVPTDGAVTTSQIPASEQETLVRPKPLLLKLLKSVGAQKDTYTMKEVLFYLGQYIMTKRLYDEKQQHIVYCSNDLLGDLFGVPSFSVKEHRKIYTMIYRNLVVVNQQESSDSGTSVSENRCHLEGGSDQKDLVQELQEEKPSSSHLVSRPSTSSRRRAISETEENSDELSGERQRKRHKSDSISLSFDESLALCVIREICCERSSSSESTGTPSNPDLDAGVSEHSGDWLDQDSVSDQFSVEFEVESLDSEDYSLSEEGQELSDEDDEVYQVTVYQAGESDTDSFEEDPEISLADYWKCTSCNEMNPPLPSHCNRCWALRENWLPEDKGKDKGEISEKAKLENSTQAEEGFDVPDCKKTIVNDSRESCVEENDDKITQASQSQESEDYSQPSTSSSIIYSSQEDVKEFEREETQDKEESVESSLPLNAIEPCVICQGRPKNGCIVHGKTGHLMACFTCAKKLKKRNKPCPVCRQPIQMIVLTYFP
MPTP inh: mitochondrial permeability transition pore inhibitors, primary screen, biochemical, isolated mouse mitochondria, absorbance | Ca2+ swelling absorbance, 30 min | inhibition, % at 10 µM | hit rate 1.4% among 360,000;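 active means inhibition of 50% or more, scaled per plate between neutral and stimulator controls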
SKKanGAS inh: S. pyogenes SKKanGAS growth inhibitors in kanamycin, primary screen, streptokinase expression inhibitor project, SKKanGAS strain, BacTiter-Glo luminescence. 6 h. inhibition, % at 7.5 µM. hit rate 1.3% among 300,000. AID 1662, 2009;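 active means mean replicate score, as percent of positive control median, at least 50; inconclusive means mean below 50 but one replicate at or above 50; inactive means mean and every replicate below 50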;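 further: strain carries kanamycin resistance gene driven by streptokinase promoter and grows in 40 µg/ml kanamycin; loss of luminescence reflects streptokinase promoter inhibition or plain growth inhibition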
NR3A LBD binder: binders of NR3A ligand-binding domain, primary screen, biophysical, differential scanning fluorimetry, uHTS; Glutamate receptor ionotropic, NMDA 3A (GRIN3A) ligand-binding domain; NR3A LBD differential scanning fluorimetry, Tm shift; 0% = protein alone, 100% = glycine-bound protein; Tm shift relative to glycine control, % at 25 µM; hit rate 2.5% among 340,000; AID 1259313, 2017;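 active means melting temperature shift of at least 10% of the positive control shift, at one fixed dose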
Each line names hits and unclear results; the compound was inactive in the other large screens; ! = a repeat was not active.

CN(CCC1CCOCC1)C(=O)C1CCC(=O)N(CCc2ccccc2)C1 (stereo not drawn)	none
CC1(C)CC[C@]2(C(=O)O[C@@H]3OC(CO)[C@@H](O)[C@H](O)[C@H]3O)CC[C@]3(C)C(=CCC4[C@@]5(C)CC[C@H](O[C@@H]6OC(C(=O)O)[C@@H](O)[C@H](O)[C@H]6O)C(C)(C)C5CC[C@]43C)[C@@H]2C1 (stereo partly drawn)	none (no result: SKKanGAS inh)
Cc1ccc(S(=O)(=O)Nc2ccccc2)cc1[N+](=O)[O-]	none (no result: Beta cell apopt, CSC inhib, Mdm2 MdmX PPI, SKKanGAS inh)
COc1cc2c(cc1NC(=O)c1cncc(Br)c1)oc1ccccc12	NR3A LBD binder 24 (no result: SKKanGAS inh)
CC(=O)c1sc(NC(=O)c2ccc(F)cc2)nc1-c1ccccc1	none
CN(C)CCC(c1ccc(Cl)cc1)c1ccccn1 (stereo not drawn)	NR3A LBD binder 16!
COc1ccc(S(=O)(=O)N(CC(=O)NCc2ccco2)c2ccccc2OC)cc1	none
Cc1ccoc1C(=O)N1CCN(C(=O)c2occc2C)CC1	none
O=C(c1ccccc1)c1ccc2nc(-c3ccc(NC(=O)c4ccccc4Br)cc3)[nH]c2c1	none (no result: Beta cell apopt, CSC inhib)
CCOC(=O)N1CCN(c2ccc(S(=O)(=O)N(Cc3ccccc3)Cc3ccccc3)cn2)CC1	Beta cell apopt 104
O=C(Nc1ccccc1)c1nc2ccccc2s1	none
CC(=O)Nc1ccc(Nc2nc(-c3ccccc3)nc3ccccc23)cc1	NR3A LBD binder 12
COCCNC(=O)C1(C)CCCN(Cc2ccc(Cl)c(Cl)c2)C1 (stereo not drawn)	none (no result: Beta cell apopt, CSC inhib, Mdm2 MdmX PPI, SKKanGAS inh, NR3A LBD binder)
COc1ccccc1NS(=O)(=O)c1cc(NC(=O)Nc2ccccc2)ccc1N1CCCCC1	NR3A LBD binder 20 (no result: Mdm2 MdmX PPI, SKKanGAS inh)
Cc1cccc(C(=O)Oc2c(Br)cc(Br)cc2/C=N/NC(=O)c2ccncc2)c1	none (no result: CSC inhib)
CN(C)S(=O)(=O)c1ccc(NC(=O)c2ccc3ncsc3c2)cc1	NR3A LBD binder 17 (no result: MPTP inh)
CNC(=O)COc1ncnc2sc(C)c(C)c12	NR3A LBD binder 14
CCN(c1ccccc1)S(=O)(=O)c1cccc(C(=O)NCC2(N(C)C)CCCCC2)c1	NR3A LBD binder 25 (no result: CSC inhib, SKKanGAS inh)
Cc1cccc2c(N=Nc3ccc(S(=O)(=O)Nc4cccc(Cl)c4)cc3[N+](=O)[O-])c(O)[nH]c12	NR3A LBD binder 13.0
CC(C)NC(=S)N/N=C/c1ccc(C(C)(C)C)cc1	none
Cc1ccc(/C=N/NC(=O)c2nnn(-c3nonc3N)c2CSc2ccc(Cl)cc2)o1	NR3A LBD binder 21
COc1ccc(C(=O)Nc2cccc(-c3ccc(N4CCOCC4)nn3)c2)cc1	SKKanGAS inh 52 (no result: CSC inhib)
Cc1c(Cc2ccccc2)c(=O)oc2c(O)c(O)ccc12	NR3A LBD binder 10 (no result: Beta cell apopt, CSC inhib)
S=c1[nH]nc(C2CCCCC2)n1/N=C/c1cccc(Cl)c1Cl	SKKanGAS inh 59
COc1ccccc1COCC(O)CNCCc1ccc(C(F)(F)F)cc1 (stereo not drawn)	none
CCCNC(=O)NC(=O)COC(=O)c1cccc(NS(=O)(=O)c2ccc(F)c(F)c2)c1	none
COc1cc(/C=N/NC(=O)c2cccnc2)ccc1OC(=O)c1cc(OC)c(OC)c(OC)c1	Beta cell apopt 109 (no result: CSC inhib)
Cc1cc(Cl)ccc1Nc1ncccc1C(N)=O	NR3A LBD binder 151
O=C(/C=C/c1ccccc1Cl)Nc1ccc2c(c1)C(=O)NC2=O	none
COCCCNC(=O)Cn1cc(/C=C(\C#N)C(=O)NC2CCCC2)c2ccccc21	none (no result: Beta cell apopt)
C(C#CCCCCCCCCC[n+]1ccccc1)#CCCCCCCCCC[n+]1ccccc1	Beta cell apopt 104, CSC inhib 75, SKKanGAS inh 62 (no result: Mdm2 MdmX PPI)
O=C(NC(=S)Nc1ccccc1Br)C1CCCCC1	NR3A LBD binder 13 (no result: SKKanGAS inh)
Cc1ncc([N+](=O)[O-])n1CCOC(=O)C12CC3CC(CC(C3)C1)C2	none
CC(C)Cc1ccc(C(C)C(=O)OCC(=O)c2c[nH]c3ccccc23)cc1 (stereo not drawn)	NR3A LBD binder 23
O=C(/C=C/Nc1cccc(O)c1)c1ccccc1	none
CC(C)(C)c1ccc(C(=O)NCCCNC(=O)c2ccccn2)cc1	none (no result: CSC inhib)
O=C(O)c1cccc(-c2ccc(/C=C3/SC(=Nc4ccccc4)N(Cc4cccnc4)C3=O)o2)c1	SKKanGAS inh 53
N#CCC(=O)N/N=C/c1cccc(Oc2ccccc2)c1	none
Cc1ccc(NC(=O)CSc2nc(N)c3c4c(sc3n2)CSC(C)(C)C4)cc1	NR3A LBD binder 24
Cc1ccc(NC(=O)O/N=C/c2ccc(N(C)C)cc2)cc1	NR3A LBD binder 19
O=C(N1CCC(n2nc(-c3ccccc3)oc2=O)CC1)C1(c2ccc(Cl)cc2)CC1	none
CC1=NN(c2ccc(Cl)cc2)C(=O)/C1=C\c1cccn1-c1ccc(S(N)(=O)=O)cc1	NR3A LBD binder 22
O=C(Nc1ccc2c(c1)C(=O)NC2=O)c1ccc2ncsc2c1	none
O=C(/C=C/Nc1ccc(F)cc1)c1ccco1	NR3A LBD binder 15 (no result: CSC inhib)
CSc1ccccc1OCc1cc(C(=O)NCCn2nc(C)cc2C)no1	none (no result: Beta cell apopt)
CC(=O)Oc1ccccc1C(=O)Nc1ccccc1	none
C=CCn1c(O)c(N=NC(=S)Nc2ccc(OC)cc2)c2ccccc21	SKKanGAS inh 56 (no result: Mdm2 MdmX PPI)
O=C1N(c2ccccc2)C2CS(=O)(=O)CC2N1c1ccc(Cl)c(Cl)c1 (stereo not drawn)	NR3A LBD binder 30
COc1ccc2cc(-c3cc(C(=O)OCC(=O)NC4CCS(=O)(=O)C4)c4ccccc4n3)ccc2c1 (stereo not drawn)	none (no result: Mdm2 MdmX PPI)
Nc1ccc(C(=O)Nc2ccc(NC(=O)c3ccco3)c(O)c2)cc1	NR3A LBD binder 22
COc1ccc(NC(=O)c2ccc(NC(=O)CSc3nc(N)cc(=O)[nH]3)cc2)cc1	NR3A LBD binder 11 (no result: SKKanGAS inh)
NC(=O)NC(=O)COC(=O)/C=C/c1cccc(Br)c1	none
Cc1ccc2oc(-c3ccc(NC(=O)CC(C)C)cc3)nc2c1	none
COc1cc([N+](=O)[O-])cc(/C=N/NC(=O)C(O)(c2ccccc2)c2ccccc2)c1O	SKKanGAS inh 98 (no result: Beta cell apopt)
O=C(COc1ccccc1C(=O)N/N=C\c1ccc(O)c(O)c1)N/N=C/c1ccc(O)c(O)c1	NR3A LBD binder 13
CO/N=C\c1cc(C(=O)c2ccc(Cl)cc2Cl)cn1C	none (no result: Beta cell apopt)
Cc1ccc([N+](=O)[O-])cc1-c1ccc(/C=C(\C#N)c2[nH]nc(N)c2C#N)o1	CSC inhib inconclusive, NR3A LBD binder 17 (no result: Mdm2 MdmX PPI, SKKanGAS inh)
